Screening data as filed in PubChem.
Shown are actives, neighbours in structure and some others; about 3.2% of the full set was active somewhere.
Mtb UGM inh = M. tuberculosis UGM enzyme inhibitors, primary screen, biochemical, fluorescence polarization, single point; AID 504406, 2011; purified UGM, fluorescence polarization probe displacement; UDP-galactopyranose mutase (Mycobacterium tuberculosis (strain ATCC 25618 / H37Rv)), …; 0.06% of 320,000 active; inhibition, % at 10 µM; in the data active = inhibition above about 10%, passing the limit was not always enough
GDH-TPI inh = GDH-TPI coupling enzyme inhibitors, primary screen, artefact control for M. tuberculosis FBA inhibitor project, biochemical, absorbance, full deck | GDH-TPI coupled enzyme counterscreen, NADH absorbance | inhibition, % at 4.8 µM | 1.2% of 360,000 active | AID 588335, 2011; in the data active = inhibition above about 30%
Rv3671c inh = Rv3671c serine protease inhibitors, primary screen, biochemical, fluorescence polarization, M. tuberculosis H37Rv; 0.048% of 320,000 active; inhibition, % at 5.96 µM; AID 2606, 2010; P9WHR9; in the data active = inhibition above about 38%;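 also: extracellular domain of Rv3671c used as enzyme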
Target sequence (P9WHR9 whole entry, looked up, the tested form may be a part): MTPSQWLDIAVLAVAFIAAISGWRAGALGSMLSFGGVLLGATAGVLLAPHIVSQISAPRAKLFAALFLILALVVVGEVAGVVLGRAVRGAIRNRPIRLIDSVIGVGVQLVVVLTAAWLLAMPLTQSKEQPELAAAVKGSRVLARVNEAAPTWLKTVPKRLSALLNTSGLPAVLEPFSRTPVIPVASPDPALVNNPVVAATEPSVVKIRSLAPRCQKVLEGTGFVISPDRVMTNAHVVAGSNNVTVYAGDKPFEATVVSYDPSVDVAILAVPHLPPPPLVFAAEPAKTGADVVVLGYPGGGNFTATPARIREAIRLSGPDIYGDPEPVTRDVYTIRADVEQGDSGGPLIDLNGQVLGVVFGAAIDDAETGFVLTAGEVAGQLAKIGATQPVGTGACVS
Mtb betalactam = beta-lactam sensitization of Mtb H37Rv, H37Rv; AID 434955, 2010; 0.27% of 330,000 active; M. tuberculosis H37Rv growth with meropenem, percent inhibition; inhibition, % at 25 µM; call rule not given here;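 also: growth measured after seven days incubation then overnight dye step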
SSB-PriA inh = inhibitors of Klebsiella pneumoniae PriA binding to SSB C-terminal tail, primary screen, biochemical, AlphaScreen | PriA–SSB C-terminal tail interaction (Klebsiella pneumoniae) | AlphaScreen SSBct-PriA binding, biotinylated peptide | inhibition, % at 33 µM | 0.6% of 430,000 active; in the data active = inhibition mostly above about 37%, no sharp cut-off; inactive = mostly below about 20%
Mtb FBA inh = Mtb FBA enzyme inhibitors, primary screen, biochemical, fluorescence, strain H37Rv; AID 588726, 2011; 2.3% of 360,000 active; Fructose-bisphosphate aldolase (Mycobacterium tuberculosis (strain ATCC 25618 / H37Rv)), …; purified M. tuberculosis FBA, fluorescence read-out; inhibition, % at 1 µM; in the data active = inhibition above about 27%
Hits are given with their value; - = inactive; . = not tested or not shown; + = active, no number.

SMILES	Mtb UGM inh	GDH-TPI inh	Rv3671c inh	Mtb betalactam	SSB-PriA inh	Mtb FBA inh
Cc1cccc(NC(=O)/C(C#N)=C/c2ccc[nH]2)c1C	-	-	.	-	-	-
C/C(N)=C(/C#N)C(=O)CSc1nc2ccccc2c(=O)n1CCCOC(C)C	-	-	-	-	-	-
CC(=O)Nc1cnc(N2CCN(c3ccccn3)CC2)nc1	.	.	.	.	-	.
CN(C)c1ccc(-c2cccc3nccn23)cc1	.	-	.	.	.	+
O=c1c(NCc2ccc(Cl)cc2)nccn1-c1cccc(C(F)(F)F)c1	.	.	.	.	54	.
CSC(=S)N/N=C(/c1ccccc1)c1ccccn1	.	.	.	.	108	.
Cc1cc(C(=O)N2CCCC(c3nnc(Cc4ccc(F)cc4)o3)C2)no1 (stereo not given)	.	.	.	.	-	.
Cc1ccc(Cl)cc1NC(=O)CSc1cc(N2CCC(C(=O)NC3CC3)CC2)ncn1	.	.	.	.	-	.
COc1c2ccccc2nc2ccccc12	-	-	-	-	-	143
CCOC(=O)N1CCN(C(=O)Nc2ccc3nccnc3c2)CC1	-	-	-	-	-	-
Cc1c(C(=O)NCCC2=CCCCC2)c(C(F)(F)F)nn1C1CCN(C)CC1	.	.	.	.	-	.
CCN(c1ccccc1)S(=O)(=O)c1cc(C(=O)Oc2ccc3c(C)cc(=O)oc3c2)ccc1C	-	-	-	-	-	+
COc1ccc2cc3cc(C(=O)NCc4ccc5c(c4)OCO5)oc3nc2c1	-	36.8	-	-	-	-
CCOC(=O)Nc1ccc2c(C)cc(=O)oc2c1	-	-	-	-	-	199
COc1ccc(/C=C/C(=O)Nc2ccccc2C(C)C)cc1OC	.	.	.	.	-	.
CC1(C)Cc2c(cnn2-c2ccc(F)cc2)C(NC(=O)C2=CC(=O)CC(C)(C)O2)C1 (stereo not given)	.	-	.	.	.	-
CNC(=O)c1ccc(Nc2nnc(-c3ccc(C(N)=O)cc3)c3ccccc23)cc1	-	39	-	-	-	-
O=C(N/N=C/c1ccc(O)cc1O)/C(=C/c1ccccc1)CCO	-	41	-	-	.	-
O=C(NN=Cc1ccco1)c1ccccn1	.	.	.	.	60	.
C=C(CO)C1Cc2cc(C(C)=O)ccc2O1 (stereo not given)	-	-	-	-	-	-
COc1cc(C(=O)O)ccc1O	-	-	-	-	-	-
COc1c(CC=C(C)C)c(O)cc2oc(=O)c3c4ccc(O)cc4oc3c12	-	-	-	-	-	142
CC(=NNc1ccc([N+](=O)[O-])cc1)c1c[nH]c2ccccc12	.	.	.	.	40.2	.
CCN(CC)CCN1C(=O)C(=O)C(=C(O)c2cnn(-c3ccccc3)c2C)C1c1ccc(C)o1 (stereo not given)	.	.	.	.	-	.
Nc1c(-c2ccc(Cl)cc2)cnn1-c1cc(C(F)(F)F)cc(C(F)(F)F)c1	-	-	-	-	-	+
SMILES	Mtb UGM inh	GDH-TPI inh	Rv3671c inh	Mtb betalactam	SSB-PriA inh	Mtb FBA inh
Cc1nc(C)c(C(=O)NCCCn2ccc3cccnc32)s1	.	.	.	.	-	.
CC(C)(C)c1csc(NC(=O)c2cccnc2Cl)n1	-	-	-	-	-	-
CCOc1ccc(NC(=O)CC(NCc2ccccn2)C(=O)O)cc1 (stereo not given)	-	-	-	-	96	-
CN(C)c1ccc(/C=N/NC(=O)c2ccco2)cc1	-	47.4	-	-	.	-
CC(=O)Nc1ccc(NC(=O)C(C)OC(=O)CCCN2C(=O)c3cccc4cccc(c34)C2=O)cc1 (stereo not given)	-	-	-	-	-	-
Cc1cc(C)n2nc3nc(N4CCCCC4)nc(-c4ccco4)c3c2n1	-	-	-	-	-	38
O=C(NCCSc1c[nH]c2ccccc12)c1cnn2c1OCCC2	.	.	.	.	-	.
COc1cc(C(=O)N/C(=C\c2cn(C)c3ccccc23)C(=O)NCCN2CCOCC2)cc(OC)c1OC	-	41	-	-	-	-
